{"source": "the supplement of paper PMC8728848", "binders": {"B1": {"name": "BT4246 (Bacteroides thetaiotaomicron), Q89ZX5 (protein)", "chain": "MGSSHHHHHHENLYFQGHMASDYLDVVPPEQPNIDDAMSSPTRALGFLYSCYGGVSTDLPSAYLGEINSTTDEYVLPYSWNTDGYWGAYAFNTASSTNQDWLWGTTYQYIGQCYLFLQKLENAGSDIASDAEKEQWRAECQFLVAYYHFATLRRYGPIPITDSYIPMDTPTSEYNGRFHFDYCVDWIANQLDEAAKVLPANRTVTNEWGRATSTIAKAVKARLLLYAASPLWNGSFPYPNWQNENFETPGYGKALVSNTYDKSKWERALAACQEALTLATTSGDRELYDDDEYYSRQSLNLPFVPGVADVEDNKEFLKNVMKMRYAVSTRESEGNKEIIWGLSNQFDFYSRYPLRILKKSDGTWHAGYSGVSPTLYTFEHFYTANGKLPEKDLDFTPSSEWFESAGISSREDIIKLNVGREPRFYAWMAFDGGDYGTKFAAGSPLKLEMRNSEMHGYNPSLFNRDHSVTGFLTQKFVDPVTEFYTAGGSTSGTSAPTILFRLAELYLNVAECHAALGNTQEAIDALNPVRERAGIPKLTLADITNNMTIKDWVHNERFVELWNEGHRFFDVRRWAEGAKYFGANKREGLNAEVQSPTFEEFNKRTTVDAPYVWENRMYLNPVFYNEVYKNPQMVQAPGY"}}, "assay_in_all_cases": "glycan array binding signal (z-score within array); higher = stronger binding", "details_in_all_cases": "glycan notation: IUPAC condensed, linker removed", "key": {"[1]": {"target": "GlcNAc(a1-4)Gal(b1-4)GlcNAc(b1-3)Gal(b1-4)GlcNAc", "in_short": "(§1)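 The Consortium for Functional Glycomics database supplied 3228 glycan arrays, of which those lacking an available protein sequence were dropped. The binding signal, a within-array Z-score, was averaged across arrays of the same protein sequence and across linkers. Negative scores can be read as non-binding.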"}, "[2]": {"target": "GlcNAc(a1-4)Gal(b1-4)GlcNAc(b1-3)Gal(b1-4)[Fuc(a1-3)]GlcNAc(b1-3)Gal(b1-4)[Fuc(a1-3)]GlcNAc", "in_short": "as §1"}, "[3]": {"target": "GlcNAc(b1-2)Man(a1-3)[GlcNAc(b1-4)][GlcNAc(b1-2)Man(a1-6)]Man(b1-4)GlcNAc(b1-4)[Fuc(a1-6)]GlcNAc", "in_short": "as §1"}, "[4]": {"target": "GlcNAc(b1-3)Gal(b1-3)GalNAc", "in_short": "as §1"}, "[5]": {"target": "GlcNAc(b1-3)Gal(b1-4)GlcNAc(b1-2)Man(a1-3)[GlcNAc(b1-3)Gal(b1-4)GlcNAc(b1-2)Man(a1-6)]Man(b1-4)GlcNAc(b1-4)GlcNAc", "in_short": "as §1"}, "[6]": {"target": "GlcNAc(b1-3)Gal(b1-4)GlcNAc(b1-3)Gal(b1-4)GlcNAc(b1-2)Man(a1-3)[GlcNAc(b1-3)Gal(b1-4)GlcNAc(b1-3)Gal(b1-4)GlcNAc(b1-2)Man(a1-6)]Man(b1-4)GlcNAc(b1-4)[Fuc(a1-6)]GlcNAc", "in_short": "as §1"}, "[7]": {"target": "GlcNAc(b1-3)Gal(b1-4)GlcNAc(b1-3)Gal(b1-4)GlcNAc(b1-2)[GlcNAc(b1-3)Gal(b1-4)GlcNAc(b1-3)Gal(b1-4)GlcNAc(b1-6)]Man(a1-6)[GlcNAc(b1-3)Gal(b1-4)GlcNAc(b1-3)Gal(b1-4)GlcNAc(b1-2)Man(a1-3)]Man(b1-4)GlcNAc(b1-4)[Fuc(a1-6)]GlcNAc", "in_short": "as §1"}, "[8]": {"target": "GlcNAc(b1-3)Gal(b1-4)GlcNAc(b1-3)Gal(b1-4)GlcNAc(b1-3)Gal(b1-4)GlcNAc(b1-2)[GlcNAc(b1-3)Gal(b1-4)GlcNAc(b1-3)Gal(b1-4)GlcNAc(b1-3)Gal(b1-4)GlcNAc(b1-6)]Man(a1-6)[GlcNAc(b1-3)Gal(b1-4)GlcNAc(b1-3)Gal(b1-4)GlcNAc(b1-3)Gal(b1-4)GlcNAc(b1-2)Man(a1-3)]Man(b1-4)GlcNAc(b1-4)[Fuc(a1-6)]GlcNAc", "in_short": "as §1"}, "[9]": {"target": "GlcNAc(b1-3)Gal(b1-4)GlcNAc(b1-6)[Gal(b1-3)]GalNAc", "in_short": "as §1"}, "[10]": {"target": "GlcNAc(b1-3)[GlcNAc(b1-4)][GlcNAc(b1-6)]GlcNAc", "in_short": "as §1"}, "[11]": {"target": "GlcNAc(b1-4)Gal(b1-4)GlcNAc", "in_short": "as §1"}, "Kdn(a2-6)Gal(b1-4)GlcNAc": {"target": "Kdn(a2-6)Gal(b1-4)GlcNAc", "in_short": "as §1"}, "[12]": {"target": "Man(a1-2)Man(a1-3)[Man(a1-2)Man(a1-6)]Man(a1-6)[Man(a1-2)Man(a1-2)Man(a1-3)]Man(b1-4)GlcNAc(b1-4)GlcNAc", "in_short": "as §1"}, "[13]": {"target": "Man(a1-2)Man(a1-6)[Man(a1-3)]Man(a1-6)[Man(a1-2)Man(a1-2)Man(a1-3)]Man(b1-4)GlcNAc(b1-4)GlcNAc", "in_short": "as §1"}, "[14]": {"target": "Man(a1-3)[Man(a1-6)]Man(a1-6)[Man(a1-3)]Man", "in_short": "as §1"}, "[15]": {"target": "Neu5Ac(a2-3)Gal(b1-3)GlcNAc(b1-3)Gal(b1-4)GlcNAc", "in_short": "as §1"}, "[16]": {"target": "Neu5Ac(a2-3)Gal(b1-4)GlcNAc(b1-3)Gal", "in_short": "as §1"}, "[17]": {"target": "Neu5Ac(a2-3)Gal(b1-4)GlcNAc(b1-3)Gal(b1-4)GlcNAc(b1-6)[Gal(b1-3)]GalNAc", "in_short": "as §1"}, "[18]": {"target": "Neu5Ac(a2-3)Gal(b1-4)[Fuc(a1-3)]GlcNAc(b1-3)GalNAc", "in_short": "as §1"}, "[19]": {"target": "Neu5Ac(a2-3)Gal(b1-4)[Fuc(a1-3)]GlcNAc(b1-6)[Gal(b1-3)]GalNAc", "in_short": "as §1"}, "Neu5Ac(a2-6)Gal(b1-4)Glc": {"target": "Neu5Ac(a2-6)Gal(b1-4)Glc", "in_short": "as §1"}, "[20]": {"target": "Neu5Ac(a2-6)Gal(b1-4)GlcNAc(b1-2)Man(a1-3)[Neu5Ac(a2-3)Gal(b1-4)GlcNAc(b1-2)Man(a1-6)]Man(b1-4)GlcNAc(b1-4)GlcNAc", "in_short": "as §1"}, "[21]": {"target": "Neu5Ac(a2-6)Gal(b1-4)GlcNAc(b1-3)Gal(b1-4)GlcNAc(b1-3)[Neu5Ac(a2-6)Gal(b1-4)GlcNAc(b1-3)Gal(b1-4)GlcNAc(b1-6)]GalNAc", "in_short": "as §1"}, "[22]": {"target": "Neu5Gc(a2-3)Gal(b1-4)GlcNAc(b1-3)Gal(b1-4)GlcNAc(b1-2)Man(a1-3)[Neu5Gc(a2-3)Gal(b1-4)GlcNAc(b1-3)Gal(b1-4)GlcNAc(b1-2)Man(a1-6)]Man(b1-4)GlcNAc(b1-4)GlcNAc", "in_short": "as §1"}}, "note": "Many of the other results were omitted from the sample, so the strongest signals are more common in it than they were."}
{"binder": "B1", "values": [{"measurement": "glycan array binding signal (z-score)", "setting": "[1]", "value": -0.394}, {"measurement": "glycan array binding signal (z-score)", "setting": "[2]", "value": 3.11}, {"measurement": "glycan array binding signal (z-score)", "setting": "[3]", "value": 2.52}, {"measurement": "glycan array binding signal (z-score)", "setting": "[4]", "value": -0.081}, {"measurement": "glycan array binding signal (z-score)", "setting": "[5]", "value": 0.802}, {"measurement": "glycan array binding signal (z-score)", "setting": "[6]", "value": -0.16}, {"measurement": "glycan array binding signal (z-score)", "setting": "[7]", "value": 1.52}, {"measurement": "glycan array binding signal (z-score)", "setting": "[8]", "value": 0.637}, {"measurement": "glycan array binding signal (z-score)", "setting": "[9]", "value": -0.339}, {"measurement": "glycan array binding signal (z-score)", "setting": "[10]", "value": -0.635}, {"measurement": "glycan array binding signal (z-score)", "setting": "[11]", "value": -0.482}, {"measurement": "glycan array binding signal (z-score)", "setting": "Kdn(a2-6)Gal(b1-4)GlcNAc", "value": 1.42}, {"measurement": "glycan array binding signal (z-score)", "setting": "[12]", "value": -0.169}, {"measurement": "glycan array binding signal (z-score)", "setting": "[13]", "value": 1.59}, {"measurement": "glycan array binding signal (z-score)", "setting": "[14]", "value": 3.62}, {"measurement": "glycan array binding signal (z-score)", "setting": "[15]", "value": 1.07}, {"measurement": "glycan array binding signal (z-score)", "setting": "[16]", "value": -0.929}, {"measurement": "glycan array binding signal (z-score)", "setting": "[17]", "value": 0.439}, {"measurement": "glycan array binding signal (z-score)", "setting": "[18]", "value": 4.68}, {"measurement": "glycan array binding signal (z-score)", "setting": "[19]", "value": 2.47}, {"measurement": "glycan array binding signal (z-score)", "setting": "Neu5Ac(a2-6)Gal(b1-4)Glc", "value": -0.168}, {"measurement": "glycan array binding signal (z-score)", "setting": "[20]", "value": -0.62}, {"measurement": "glycan array binding signal (z-score)", "setting": "[21]", "value": 3.02}, {"measurement": "glycan array binding signal (z-score)", "setting": "[22]", "value": 2.77}]}
